KLK7 zymogen act: activators of human kallikrein-7 zymogen. purified proKLK7, EDANS-DABCYL substrate fluorescence; 100% is mature enzyme control, 0% vehicle. activation, % at 7 µM. 370,000 compounds, 0.9% hits. AID 652039;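 active = activation above the mean of all tested compounds plus 3 SD, computed per campaign excluding outliers beyond control limits, cut at about 13% in these data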
NPR1 activator: GC-A (human) enzyme activation | HEK293 GC-A cells, cGMP TR-FRET, EC30 ANP; 0% at EC30 ANP, 100% saturating ANP | activation, % at 10 µM | AID 1671463 | 370,000 compounds, 0.14% hits; in the data active = activation above about 40%
HIF act: HIF pathway transcriptional activation | U2OS HRE-luciferase reporter, luminescence; normalized: DMSO 0%, desferrioxamine 100% | activation, % at 7.5 µM (by protocol) | 300,000 compounds, 0.32% hits;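 active = mean activation of at least 10% of the iron chelator positive control signal, with at least half of replicates also reaching 10%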
NPR2 activator: GC-B (human) receptor activation; AID 1920062; P20594; activation, % at 10 µM; HEK293-GC-B cells, CNP EC30, cGMP TR-FRET; 0% at EC30 CNP, 100% saturating CNP; 370,000 compounds, 0.11% hits;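 active = activation at 10 µM reaching about 35% in either raw or pattern-adjusted values, limit read from the data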
KLK7 act conf: confirmation of human kallikrein-7 zymogen activators; AID 686949; shares compounds with KLK7 zymogen act; purified proKLK7, EDANS-DABCYL substrate fluorescence; scaled: vehicle 0, mature enzyme 100; activation, % at 7 µM; 3,200 compounds, 68% hits;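 active = activation, as change over the incubation, above the mean of all tested compounds plus 3 SD, cut at about 13% in these data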
EDANS interfere: optically interferes with EDANS-DABCYL signal, flagging KLK7 hits. shares compounds with KLK7 zymogen act. EDANS-DABCYL substrate fluorescence interference, no enzyme, 4 h; solvent 0%, active enzyme control 100%. activation, % at 7 µM. 3,200 compounds, 80% hits. AID 686952;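 active = activation above the all-compound mean plus 3 SD, ignoring values outside control-based bounds, cut at about 4.8% in these data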;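 also: value is the 4 h activation minus the activation read at time zero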
EDANS interf: EDANS fluorescence interference in dose response, no enzyme | shares compounds with KLK7 zymogen act | EDANS-DABCYL peptide fluorescence interference | EC50, µM | 250 compounds, 20% hits | AID 720493;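 active = compounds that raise the fluorescence signal in this interference counterscreen, with EC50 at or below 10 µM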;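 also: intact quenched peptide substrate alone read at 355 nm excitation and 520 nm emission; signal is fluorescence gain from T0 to T4 after four hours at room temperature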
* marks the source's active call; other numbers are inactive results; . = not tested or not shown. The list is not random: actives were taken first. Their share in the collection is about 1.3%.

SMILES	KLK7 zymogen act	NPR1 activator	HIF act	NPR2 activator	KLK7 act conf	EDANS interfere	others
O=C(NCCCN1CCCC1)c1ccc2c(c1)N(Cc1ccccc1)CCS2	51*	-1	0	-7	-16	-13
CCSc1ncc(Cl)c(C(=O)Nc2ccc(S(N)(=O)=O)cc2)n1	1	1	-34	-3	.	.
CCOc1ccccc1Oc1coc2cc(OC)ccc2c1=O	0	2	-23	3	.	.
CN(C)Cc1c(O)c(Cl)cc2c3c(c(=O)oc12)CCCC3	47*	2	0	-3	70*	72*
CCN(CC)CCCNc1ccc2ncn3c4ccc(O)cc4c(=O)c1c23	71*	-11	.	-10	9	28*
Cc1cccc(C=Nc2ccccc2C(N)=O)c1	13*	-3	2	3	28*	22*	EDANS interf=>69
COC(=O)C1=NN(c2cccc(C)c2)C2C(=O)N(c3ccccc3OC)C(=O)C12 (stereo not given)	15*	1	0	3	-52	-47
CCOC(=O)c1ccc(C(=O)OCC)c(NC(=S)Nc2ccc([N+](=O)[O-])cc2OC)c1	13*	-1	1	-4	12	6.9*
O=Cc1cn(-c2ccccc2)nc1-c1cc2cc(O)ccc2oc1=O	197*	-2	0	-6	561*	549*
O=C(Nc1ncc2c(n1)-c1ccccc1OC2)c1ccccc1Cl	16*	1	0	-4	0	-2
CCc1cc(=O)oc2c(CN3CCCC3)c(O)c(Cl)cc12	83*	8	0	6	68*	71*
Cc1ccc(-n2c(N)c(C#N)c(-c3ccc(Cl)cc3)c(C#N)c2=O)cc1	-12	-3	0	-2	.	.
C[C@H]1[C@@H](c2ccccc2)OC(O)([C@H](Cc2ccccc2)NC(=O)OC(C)(C)C)CN1C (stereo not given in full)	.	-8	.	-12	.	.
CCOC(=O)c1c(NC(=O)c2ccc(C)cc2)sc2c1CC(C)(C)NC2(C)C	.	.	0	.	.	.
CC1CCN(Cc2cc(=O)oc3cc(O)c(Cl)cc23)CC1	48*	5	3	-5	70*	71*
COc1ccc(C(=O)Oc2ccc3ccc(=O)oc3c2)cc1OC	14*	0	0	-8	197*	193*
N#Cc1c(=O)c2nc(NCc3ccccc3)ncc2n2ccccc12	19*	19	0	4	24*	26*
Cc1cccc(C2=NN(c3ccccc3)[C@@H](C(=O)N3CCOC3=O)[C@@H]2C)c1	26*	-2	.	3	114*	70*
COC(=O)[C@@]12CCCCC3=C1N(CCC3)C(=O)[C@H]2CC(=O)NCc1ccccc1	0	2	.	2	.	.
COc1ccc(-c2cc(C(=O)N3CCCC3)c3ccccc3n2)cc1	22*	4	2	0	-19	2
COc1cccc2c(=O)c3ccccc3oc12	13*	6	1	0	15*	21*
CC(=O)c1ccc(/C=C/c2nc3ccccc3n2C)o1	40*	31	4	0	71*	71*
CC(C)c1[nH]nc2c1C(c1ccc(OC(=O)c3ccco3)cc1)C(C#N)=C(N)O2 (stereo not given)	0	-2	0	-3	.	.
COC(=O)[C@]12C[C@H](CC(=O)N3CCCCC3)C(=O)N(CCc3ccc(OC)c(OC)c3)C1=C[C@H](C(C)C)O[C@@H]2C1CC1	0	4	.	2	.	.
O=C(OCn1ncc(Cl)c(Cl)c1=O)c1ccc(F)cc1	.	.	-2	.	.	.
SMILES	KLK7 zymogen act	NPR1 activator	HIF act	NPR2 activator	KLK7 act conf	EDANS interfere	others
CCC1(CC)Cc2ccccc2-c2nc(NCCO)[nH]c(=O)c21	25*	3	1	-6	-21	-28
Cc1cc(C)nc(NS(=O)(=O)c2ccc(N/C=C\C(=O)c3ccc(Cl)cc3)cc2)n1	-1	15	0	7	.	.
CCc1ccc(-c2cnc3nc[nH]c(=O)c3n2)cc1	15*	-7	.	-7	38*	39*
COC(=O)[C@]12C[C@H](CC(=O)N3CCCC3)C(=O)N(CCc3ccc(OC)c(OC)c3)C1=C[C@H](C(C)(C)C)O[C@@H]2C	0	-1	.	-5	.	.
CC(=O)N(C(C)=O)c1ncnc2c1c(-c1ccc(Cl)cc1)nn2C(C)(C)C	27*	0	0	-4	27*	30*
Nn1c(SCC(=O)Nc2ccc(Br)cn2)nnc1-c1n[nH]c2c1CCC2	0	3	.	-10	.	.
COc1ccc(Cn2c(=N)c(C(=O)NC3CCCCC3)cc3c(=O)n4ccccc4nc32)cc1	0	28	0	23	.	.
CCN(CC)C(=O)[C@H]1C[C@H](CC(=O)NCCCOC)C(=O)N2CCc3c([nH]c4cc(-c5ccco5)ccc34)[C@]12C	164*	2	.	-6	166*	206*
CCOC(=O)c1ccc(NC(=O)CSc2nnc(Cc3cccs3)n2C)cc1	0	-3	0	-1	.	.
CCN(CC)Cc1c(O)ccc2c(=O)c(-c3ccccc3)coc12	26*	6	2	-4	23*	31*
CC(=O)N1CC=C2C(C#N)=C(N)C(C#N)(C#N)[C@H](c3ccoc3)[C@H]2C1	16*	0	0	0	16*	17*
COc1ccc(OC)c(/C=N/NC(=O)c2cc[n+](Cc3ccccc3)cc2)c1	45*	2	-42	-1	79*	81*
COCCNS(=O)(=O)c1ccc2c(c1)C(=NO)c1cc(S(=O)(=O)NCCOC)ccc1-2	14*	4	-1	-3	1	-1
O=C(CCc1ccccc1)N[C@H]1[C@H](OCc2ccccc2)CCC[C@@]12C(=O)N(Cc1ccccc1)c1ccc(-c3cnccn3)cc12	-13	0	.	5	.	.
O=c1oc2c(CN3CCOCC3)c(O)c(Cl)cc2c2c1CCC2	122*	2	.	5	81*	78*
COC(=O)[C@]12C[C@H](CC(=O)N3CCSCC3)C(=O)N(Cc3ccccc3)C1=C[C@H](COCc1ccccc1)O[C@@H]2C	1	0	.	3	.	.
CCNc1cc2oc(=O)c(CN3CCOCC3)c(C)c2cc1C	43*	8	.	6	69*	78*
CCC(C)N(c1nc(C)nc2c1nnn2Cc1ccccc1)C(C)CC (stereo not given)	0	-1	.	-7	.	.
CCCc1cc(=O)oc2cc(C)cc(OCC(=O)NC3CC3)c12	5	-6	0	-8	.	.
O=C(Oc1ccc2ccc(=O)oc2c1)c1cccs1	581*	4	0	-6	789*	771*
